# Shiga toxin inh: Shiga toxin inhibition; Vero cells, Shiga toxin protein synthesis inhibition reporter; inhibition, % at 38.7 µM; AID 2315; 290,000 tested, 9.2% active; in the data active = inhibition mostly above about 28%, no sharp cut-off; inactive = mostly below about 43%; note: 0% is about no effect
# Pf growth 48h: inhibits P. falciparum growth in the first generation, 48 h; P. falciparum luciferase growth in erythrocytes, 48 h; Potency, µM (titrated, usually from 28.7 µM), for inactives: top-dose activity change, negative = inhibition, usual class: inhibitors; 310,000 tested, 5.9% active; AID 504832; note: potency is the fitted concentration of half-maximal effect; % is set by controls: 0 for no effect and ±100 for the full control effect
#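 Firefly luciferase activity from engineered P. falciparum reports growth; inhibitors lower the luminescent signal. Cultures contained 2% hematocrit erythrocytes at 0.1% final parasitemia.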
# HCMV antiviral: human cytomegalovirus inhibition; 410,000 tested, 4.5% active; activity change, negative = inhibition, % at 57.5 µM; HFF cells, HCMV-luciferase reporter, 72 h; stronger effect = lower value; AID 1259415; in the data active = activity change below about -60%; inconclusive = no clear call, values can overlap the other calls; inactive = above about -39%; note: % is set by controls: 0 for no effect and ±100 for the full control effect
#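 Steps: HFFs plated, 16 h 37C; compounds added; HCMV-luciferase added to MOI 1 PFU/cell; 72 h 37C; OneGlo reagent, 5 min room temperature; luminescence read, normalized to controls.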
# Pf growth 96h: inhibits malaria parasite growth, 96 h | P. falciparum luciferase reporter growth, 96 h | 320,000 tested, 6.9% active | Potency, µM (doses to about 28.7 µM), for inactives: at the top dose activity change, negative = inhibition, actives largely listed as inhibitors; note: potency is the fitted concentration of half-maximal effect; % is set by controls: 0 for no effect and ±100 for the full control effect
#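 Infected RBCs, 2% Hct / 0.05% parasitemia final; luciferase-reporter P. falciparum; cpd 96 h, 37 C, 5% CO2; luciferase detection reagent; luminescence.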
# Cycloheximide cs: affects cycloheximide protein synthesis inhibition readout, counter-screen | cell reporter, cycloheximide protein synthesis inhibition counterscreen | max response, % | 300,000 tested, 12% active; in the data active = max response mostly above about 13%, no sharp cut-off; inactive = mostly below about 14%; note: read at 38.3 µM for the half of the compounds with a filed dose; 0% is about no effect
# Starred values were filed as active, the others as inactive; ? = inconclusive; . = no result shown. In the library only some 20% were active in any assay of this set; here they are far more common. Unless noted, calls come from the whole dose curve; as a rule, active = well fitted inhibition curve with a large enough effect; inconclusive = small, poorly fitted or top-dose-only effect, or another doubt; inactive = no such curve, though single readings can be large or run the other way.
SMILES,Shiga toxin inh,Pf growth 48h,HCMV antiviral,Pf growth 96h,Cycloheximide cs
CCc1cccc(-n2c(SCC(=O)c3c(N)n(C4CC4)c(=O)[nH]c3=O)nnc2N2CCOCC2)c1,.,.,-8.1,.,.
COc1cccc(NC(=O)CN2C(=O)c3cccc4cccc2c34)c1,.,.,-0.4,.,.
C[C@@H]1CN([C@H](C)CO)C(=O)c2cc(Br)cnc2O[C@H]1CN(C)Cc1ccccc1F,.,.,-7.0,.,.
O=c1cc(N2CCCCC2)c(-c2ccccc2)nn1Cc1cccc(Cl)c1,-5.9,?,20.0,?,2.8
COc1ccccc1CNc1ncc(-c2ccc(F)cc2)n1C,19.3,?,-13.8,?,7.6*
COc1ccc(C)cc1NC(=O)c1nn(-c2ccccc2)cc1OC,12.4,-71.6%,-16.2,2.94µM*,0.7
COc1ccc(CCNc2cc(N3CCN(C(=O)c4ccccc4F)CC3)ccc2[N+](=O)[O-])cc1OC,-9.5,?,-97.1*,14.8%,0.9
COC(=O)c1ccc(NC(=O)C2C3C=CC(C3)C2C(=O)O)cc1 (stereo unspecified),-7.1,12.0%,-98.2*,22.7%,7.6
C/C(=N\NC(=O)c1cccnc1)c1cc(C)oc1C,46.9,10.8%,40.5,6.6%,11.2
CCOC(=O)c1ccc2nc(NC(NC(C)=O)(C(=O)OC)C(F)(F)F)sc2c1 (stereo unspecified),10.9,27.2%,12.7,-14.9%,-3.1
CCCCOc1ccc(C(=O)N/C(=C/C=C/c2ccccc2)C(=O)O)cc1,-4.1,11.6%,29.5,34.4%,2.8
CCN(CC(=O)Nc1c(F)cccc1F)C(=O)c1nc2nccc(C)n2n1,.,5.8%,-5.3,52.3%,.
O=C(COc1ccc(Br)cc1)N(Cc1ccccc1)c1ccccn1,52.7*,?,-20.7,?,15.5
COc1ccc(CC(=O)Nc2nccs2)cc1OC,-11.4,?,56.5,17.7%,-5.6
Cc1noc(C)c1COc1ccc(C(=O)NCc2ccccn2)cc1,-6.4,1.2%,88.8,9.28µM*,-1.6
CCc1cc2c(=O)n(-c3ccccc3)c(SCC(N)=O)nc2s1,-7.7,-14.6%,-13.8,-6.3%,13.7
CC(=O)c1c(C)[nH]c(C(=O)NC2CCCCC2)c1C,16.0,0.0%,44.8,-4.0%,16.0*
Clc1ccc(/C=N/Nc2nc(Cl)nc3ccccc23)cc1,132.3,?,72.2,?,22.6
COc1ccc(Cc2c(-c3ccc(Cl)cc3)nc3c(C)cc(Br)cn23)c(C)c1,.,.,23.3,.,.
COc1cc(/C=C(\C#N)C(=O)Nc2ccccc2)ccc1OCCN1CCOCC1,44.9*,33.3%,12.8,?,26.5*
Cc1ccc(NC(=O)c2ccc3c(c2)OCCO3)cc1C,20.9,182.5%,-25.8,10.5%,14.7
CN(C)c1ccc(NC(=O)c2cccc(N3C(=O)CCC3=O)c2)cc1,37.0,44.0%,-31.5,72.7%,21.4*
CCOc1cc(C(=O)Nc2ccccc2N2CCN(S(C)(=O)=O)CC2)cc(OCC)c1OCC,-14.8,?,-24.8,-8.6%,-2.4
O=C(NCc1ccco1)c1nc(-c2ccc(F)cc2)no1,40.7*,-3.6%,45.1,?,8.1
CCCC/C=C/[C@H](c1ccccc1)[C@H](CO)Cc1ccc([N+](=O)[O-])cc1,16.5,.,.,.,5.8
SMILES,Shiga toxin inh,Pf growth 48h,HCMV antiviral,Pf growth 96h,Cycloheximide cs
O=C(N/N=C/c1cn(-c2ccccc2)nc1-c1cccs1)c1ccccc1F,82.8*,-18.3%,.,47.6%,20.0*
Fc1ccccc1CNC(=S)NC1CCCCC1,11.1,-2.4%,.,4.15µM*,3.5
CC(=O)c1c(C)[nH]c(C(=O)OCC(=O)NCCCc2ccccc2)c1C,.,?,-13.3,9.28µM*,.
C=CCSC1=N/C(=C\c2ccc3c(c2)OCO3)C(=O)S1,-1.3,-1.7%,-4.9,0.415µM*,-3.4
Cc1ccc2nc(SCC(=O)Nc3cccnc3Cl)[nH]c2c1,.,-28.6%,-37.4,-19.9%,.
Cc1oc2cc(O)cc(C)c2c(=O)c1-c1cnn(-c2ccccc2)c1,23.3,13.1µM*,?,-1.4%,7.8
Cc1ccc(C(=O)N2CCCC(c3nc4c(nnn4Cc4ccccc4)c(=O)[nH]3)C2)cc1 (stereo unspecified),-6.2,10.4µM*,13.3,.,2.5
CCOc1ccc(-n2c(-c3ccoc3)nc3ccccc3c2=O)cc1,10.5,.,-39.0,?,-1.0
C[C@H]1CN=C2N(CCNC(=O)CCC3CCCCC3)[C@H](Cc3ccc(O)cc3)CN21,-14.5,5.0%,2.6,11.7µM*,0.5
S=C(NCc1ccc(Cl)cc1)NC1CCN(Cc2ccccc2)CC1,-4.1,-13.0%,-89.2*,23.2%,-1.9
CC(C)c1ccc2nc(NC(=O)C3CC3)sc2c1,70.1*,108.9%,?,264.3%,52.3*
